Source: PubChem BioAssay (EPA / NIEHS)
Where “and” joins values, the source holds several entries; their conditions need not be identical. Identical values can stand only once. A structure can be active in one record and inactive in another. Calls of active or inactive are those of the source. Rule for the calls: active = hit-call score of the fitted dose curve at least 0.9, where 1 is the maximum; inactive = score below 0.9.

Key:
Conditions in all cases: mRNA level, 48 h; actives raise or lower the signal
[1] = read-out: Paternally Expressed 10 (PEG10), PEG10 (gene 23089); assay: LTEA_HepaRG_PEG10: Life Technologies and Expression Analysis (LTEA) Assay for Paternally Expressed 10 (PEG10) using HepaRG (AID 2283520);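 for AC50: PEG10 transcript by qRT-PCR normalised to ACTB GAPDH and POLR2A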
Summary of the method: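 Human HepaRG cultures are dosed for 48 h across an eight-point half-log series starting at 100 uM, with 0.5% DMSO as vehicle and baseline. Gain or loss of PEG10 transcript is measured by qRT-PCR and fitted in both directions.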

[2] = read-out: Nuclear factor NF-kappa-B p105 subunit (Homo sapiens) (UniProt P19838); assay: LTEA_HepaRG_NFKB1: Life Technologies and Expression Analysis (LTEA) Assay for Nuclear Factor Kappa B Subunit 1 (NFKB1) using HepaRG (AID 2283521)
Summary of the method: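 Differentiated human HepaRG cells in serum-free induction medium with 0.5% DMSO were exposed for 48 h to eight half-log concentrations, top 100 uM, in duplicate. NFKB1 mRNA measured by Fluidigm TaqMan qRT-PCR, normalised to ACTB, GAPDH and POLR2A; bidirectional fit versus DMSO.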

[3] = read-out: Protein phosphatase 2A (PPP2R4), PTPA (gene 5524); assay: LTEA_HepaRG_PPP2R4: Life Technologies and Expression Analysis (LTEA) Assay for Protein phosphatase 2A (PPP2R4) using HepaRG (AID 2283522)
Summary of the method: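 Cells were plated, cultured 48 h, switched to serum-free induction medium, then dosed for 48 h (8 points, max 100 uM, 0.5% DMSO). RNA was isolated and PPP2R4 expression measured by TaqMan qRT-PCR.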

[4] = read-out: Phosphatase and tensin (PTEN), PTEN (gene 5728); assay: LTEA_HepaRG_PTEN: Life Technologies and Expression Analysis (LTEA) Assay for Phosphatase and tensin (PTEN) using HepaRG (AID 2283523)
Summary of the method: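 Expression of PTEN is quantified in the human liver line HepaRG following two days of dosing (top concentration 100 uM, half-log dilutions, 0.5% DMSO). Values derive from bidirectional curve fitting relative to DMSO controls.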

[5] = read-out: solute carrier (SLC22A1), SLC22A1 (gene 6580); assay: LTEA_HepaRG_SLC22A1: Life Technologies and Expression Analysis (LTEA) Assay for solute carrier (SLC22A1) using HepaRG (AID 2283524);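 for AC50: TaqMan qRT-PCR normalized to ACTB GAPDH and POLR2A housekeeping genes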
Summary of the method: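 Transcript induction or suppression of SLC22A1 in human HepaRG cultures is scored after 48 h chemical treatment, with DMSO (0.5%) as baseline for bidirectional fitting. Concentrations span eight half-log points topping at 100 uM.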

[6] = read-out: Pyruvate Dehydrogenase Kinase 4 (PDK4), PDK4 (gene 5166); assay: LTEA_HepaRG_PDK4: Life Technologies and Expression Analysis (LTEA) Assay for Pyruvate Dehydrogenase Kinase 4 (PDK4) using HepaRG (AID 2283525)
Summary of the method: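 Eight-point, half-log concentration series (max 100 uM, 0.5% DMSO) applied to differentiated HepaRG cells for 48 h in duplicate. Endpoint: PDK4 mRNA induction or repression by qRT-PCR against DMSO baseline.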

[7] = read-out: NAD(P)H dehydrogenase [quinone] 1 (NQO1), NQO1 (gene 1728); assay: LTEA_HepaRG_NQO1: Life Technologies and Expression Analysis (LTEA) Assay for NAD(P)H dehydrogenase [quinone] 1 (NQO1) using HepaRG (AID 2283526)
Summary of the method: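 Transcript induction or suppression is quantified by qRT-PCR in human HepaRG liver cells dosed for 48 hours. Eight half-log concentrations topping at 100 uM are used, with 0.5% DMSO as vehicle and baseline.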

[8] = read-out: Nuclear factor erythroid 2-related factor 2 (Homo sapiens) (UniProt Q16236); assay: LTEA_HepaRG_NFE2L2: Life Technologies and Expression Analysis (LTEA) Assay for Nuclear factor erythroid 2-related factor 2 (NFE2L2) Transcription Factor using HepaRG (AID 2283527)
Summary of the method: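 Human liver HepaRG line treated in duplicate for 48 h with an eight-point series topping at 100 uM. Gene expression of NFE2L2 by qRT-PCR, bidirectionally fitted against the vehicle control.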

[9] = read-out: succinate dehydrogenase complex iron sulfur subunit B (SDHB), SDHB (gene 6390); assay: LTEA_HepaRG_SDHB: Life Technologies and Expression Analysis (LTEA) Assay for succinate dehydrogenase complex iron sulfur subunit B (SDHB) using HepaRG (AID 2283528)
Summary of the method: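 HepaRG cells (~100,000/well, plated 48 h) exposed in duplicate for 48 h in serum-free induction medium to 8-point half-log series from 100 uM in 0.5% DMSO; mRNA by qRT-PCR normalised to ACTB, GAPDH, POLR2A; bidirectional fit versus DMSO.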

[10] = read-out: Signal transducer and activator of transcription 3 (Homo sapiens) (UniProt P40763); assay: LTEA_HepaRG_STAT3: Life Technologies and Expression Analysis (LTEA) Assay for Signal transducer and activator of transcription (STAT3) using HepaRG (AID 2283529)
Summary of the method: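 In this transcriptional endpoint, HepaRG cultures receive test chemicals at up to 100 uM for 48 h, tested in duplicate. STAT3 mRNA is normalized to ACTB, GAPDH and POLR2A.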

Measured: AC50

Chain of Signal transducer and activator of transcription 3 (Homo sapiens) (P40763 whole entry, looked up): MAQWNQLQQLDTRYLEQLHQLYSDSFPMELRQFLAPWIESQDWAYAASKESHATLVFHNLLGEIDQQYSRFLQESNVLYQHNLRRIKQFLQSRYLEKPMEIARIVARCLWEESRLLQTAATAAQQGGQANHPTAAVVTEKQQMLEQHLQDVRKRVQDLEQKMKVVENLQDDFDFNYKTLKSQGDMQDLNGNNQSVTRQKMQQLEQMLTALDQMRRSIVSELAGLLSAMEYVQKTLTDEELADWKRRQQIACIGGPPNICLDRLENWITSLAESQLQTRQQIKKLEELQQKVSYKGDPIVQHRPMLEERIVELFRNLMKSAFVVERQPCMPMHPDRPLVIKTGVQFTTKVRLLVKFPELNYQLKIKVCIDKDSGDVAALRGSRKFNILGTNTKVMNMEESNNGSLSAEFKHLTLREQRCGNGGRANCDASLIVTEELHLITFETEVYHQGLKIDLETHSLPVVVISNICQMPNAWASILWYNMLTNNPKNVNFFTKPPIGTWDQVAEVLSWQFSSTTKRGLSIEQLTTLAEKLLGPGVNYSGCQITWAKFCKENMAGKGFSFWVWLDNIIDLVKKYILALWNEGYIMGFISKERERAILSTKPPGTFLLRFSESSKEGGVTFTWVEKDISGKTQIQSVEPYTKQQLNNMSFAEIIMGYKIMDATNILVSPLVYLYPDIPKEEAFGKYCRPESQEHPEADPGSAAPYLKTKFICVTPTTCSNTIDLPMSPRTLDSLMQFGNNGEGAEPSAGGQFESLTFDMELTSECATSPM
Chain of Nuclear factor NF-kappa-B p105 subunit (Homo sapiens) (P19838 whole entry, looked up): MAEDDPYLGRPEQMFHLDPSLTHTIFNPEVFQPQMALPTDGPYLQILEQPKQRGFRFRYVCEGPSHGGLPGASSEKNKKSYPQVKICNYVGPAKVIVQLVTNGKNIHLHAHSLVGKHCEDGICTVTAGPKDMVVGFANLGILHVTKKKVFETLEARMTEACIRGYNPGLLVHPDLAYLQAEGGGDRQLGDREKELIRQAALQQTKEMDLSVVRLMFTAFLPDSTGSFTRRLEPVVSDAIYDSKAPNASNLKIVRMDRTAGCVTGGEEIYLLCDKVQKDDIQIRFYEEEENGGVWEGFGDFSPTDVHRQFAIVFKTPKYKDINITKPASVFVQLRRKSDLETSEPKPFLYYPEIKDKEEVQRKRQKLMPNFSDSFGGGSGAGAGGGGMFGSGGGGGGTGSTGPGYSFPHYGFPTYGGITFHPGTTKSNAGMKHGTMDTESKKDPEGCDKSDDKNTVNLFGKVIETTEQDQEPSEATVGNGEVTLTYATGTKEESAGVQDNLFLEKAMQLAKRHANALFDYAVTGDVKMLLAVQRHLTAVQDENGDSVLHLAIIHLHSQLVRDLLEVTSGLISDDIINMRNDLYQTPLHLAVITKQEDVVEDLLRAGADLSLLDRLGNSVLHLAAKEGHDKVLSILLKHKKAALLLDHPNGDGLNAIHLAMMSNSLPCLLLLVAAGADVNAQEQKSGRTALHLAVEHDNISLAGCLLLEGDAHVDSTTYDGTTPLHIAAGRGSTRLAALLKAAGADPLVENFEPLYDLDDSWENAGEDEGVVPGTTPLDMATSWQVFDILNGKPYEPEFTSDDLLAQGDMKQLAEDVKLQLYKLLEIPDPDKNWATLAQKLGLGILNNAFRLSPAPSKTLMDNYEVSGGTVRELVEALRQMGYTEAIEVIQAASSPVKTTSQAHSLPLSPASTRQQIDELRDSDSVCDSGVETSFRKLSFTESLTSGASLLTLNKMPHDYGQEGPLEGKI
Chain of Nuclear factor erythroid 2-related factor 2 (Homo sapiens) (Q16236 whole entry, looked up): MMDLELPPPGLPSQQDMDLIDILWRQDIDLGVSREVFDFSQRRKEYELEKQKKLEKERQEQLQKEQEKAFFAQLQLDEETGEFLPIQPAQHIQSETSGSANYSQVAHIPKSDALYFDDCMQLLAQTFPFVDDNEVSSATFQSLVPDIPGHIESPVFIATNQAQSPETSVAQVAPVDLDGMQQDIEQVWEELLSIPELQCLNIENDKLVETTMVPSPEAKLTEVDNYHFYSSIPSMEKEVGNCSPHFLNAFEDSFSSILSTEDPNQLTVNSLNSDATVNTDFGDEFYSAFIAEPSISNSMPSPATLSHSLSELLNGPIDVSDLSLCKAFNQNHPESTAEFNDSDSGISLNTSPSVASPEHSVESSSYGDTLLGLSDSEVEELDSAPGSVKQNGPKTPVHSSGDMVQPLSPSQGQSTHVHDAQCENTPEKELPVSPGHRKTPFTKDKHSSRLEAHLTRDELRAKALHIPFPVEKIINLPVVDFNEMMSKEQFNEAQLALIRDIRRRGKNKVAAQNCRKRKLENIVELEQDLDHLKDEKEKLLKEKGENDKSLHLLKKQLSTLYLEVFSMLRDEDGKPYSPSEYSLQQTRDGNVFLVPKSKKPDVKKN

CC(C)(C)C(O)C(Oc1ccc(Cl)cc1)n1cncn1 (stereo not drawn)
active: [1] 1.4 µM | [8] 9.92 µM
inactive: [1] | [2] | [3] | [4] | [5] | [6] | [7] | [8] | [9] | [10]

CCN(CC)C(=O)SCc1ccc(Cl)cc1
inactive: all assays above

O=C(O)C(F)(F)C(F)(F)C(F)(F)C(F)(F)C(F)(F)C(F)(F)C(F)(F)F
active: [6] 26.9 µM and 21.7 µM
inactive: all other assays above

C#CCN1C(=O)COc2cc(F)c(N3C(=O)C4=C(CCCC4)C3=O)cc21
active: [1] 37.8 µM
inactive: all other assays above

Oc1ccc(Cl)cc1Cc1ccccc1
active: [1] 89 µM and 77.3 µM and 78.6 µM | [2] 15.7 µM | [4] 86 µM | [5] 91.8 µM and 91.6 µM | [6] 76.8 µM and 83.6 µM
inactive: [2] | [3] | [4] | [5] | [6] | [7] | [8] | [9] | [10]

CNC(=O)Oc1ccccc1OC(C)C
inactive: all assays above

CC(C)N(C(=O)COc1nnc(C(F)(F)F)s1)c1ccc(F)cc1
active: [1] 22.2 µM | [3] 31.4 µM | [5] 39.5 µM
inactive: all other assays above

O=C1c2ccccc2C(=O)N1SC(Cl)(Cl)Cl
inactive: all assays above

CCCN(CCC)c1c([N+](=O)[O-])cc(C(F)(F)F)cc1[N+](=O)[O-]
inactive: all assays above

O=[N+]([O-])c1c(Cl)c(Cl)c(Cl)c(Cl)c1Cl
active: [1] 69.8 µM
inactive: all other assays above

N#CN
inactive: all assays above

O=C(NC(=O)c1c(F)cccc1F)Nc1ccc(OC(F)(F)C(F)OC(F)(F)F)c(Cl)c1 (stereo not drawn)
inactive: all assays above

CCC(C)(C)C(=O)OC1=C(c2ccc(Cl)cc2Cl)C(=O)OC12CCCCC2
inactive: all assays above

CCc1ccc(C(=O)NN(C(=O)c2cc(C)cc(C)c2)C(C)(C)C)cc1
inactive: all assays above

CC1(C)C(C=C(Cl)Cl)C1C(=O)OC(C#N)c1ccc(F)c(Oc2ccccc2)c1 (stereo not drawn)
active: [6] 50 µM | [8] 50 µM
inactive: all other assays above

Oc1cc(Cl)ccc1Oc1ccc(Cl)cc1Cl
active: [1] 51 µM | [5] 86 µM | [6] 82 µM and 88.4 µM
inactive: [1] | [2] | [3] | [4] | [5] | [6] | [7] | [8] | [9] | [10]

COP(=S)(OC)Oc1ccc([N+](=O)[O-])cc1
inactive: all assays above

CCOCN(C(=O)CCl)c1c(C)cccc1CC
active: [2] 0.338 µM | [5] 81.1 µM | [6] 50 µM
inactive: all other assays above

ClC1C(Cl)C(Cl)C(Cl)C(Cl)C1Cl (stereo not drawn)
active: [1] 4.25 µM and 27.6 µM
inactive: all other assays above

O=S1OCC2C(CO1)C1(Cl)C(Cl)=C(Cl)C2(Cl)C1(Cl)Cl (stereo not drawn)
active: [5] 63 µM
inactive: all other assays above

COP(=O)(OC)OC=C(Cl)Cl
inactive: all assays above

CCOC1Oc2ccc(OS(C)(=O)=O)cc2C1(C)C (stereo not drawn)
inactive: [3] | [4] | [7] | [8]
active: [1] 28.4 µM | [2] 9.92 µM | [5] 71.9 µM | [6] 85.7 µM | [9] 9.92 µM | [10] 21.4 µM

N#Cc1c(Cl)c(Cl)c(Cl)c(C#N)c1Cl
active: [4] 68.7 µM | [5] 61.5 µM | [6] 75.6 µM
not listed: [2]
inactive: all other assays above

COc1nn(CSP(=S)(OC)OC)c(=O)s1
inactive: all assays above

OCCOc1ccccc1
not listed: [2]
inactive: all other assays above

C[C@H]1[C@H](c2ccc(Cl)cc2)SC(=O)N1C(=O)NC1CCCCC1
inactive: [4] | [6] | [7] | [10]
active: [1] 12.8 µM | [3] 50 µM | [5] 50 µM | [8] 73 µM | [9] 26.7 µM

CNC(=O)Oc1cccc(N=CN(C)C)c1
not listed: [2]
inactive: all other assays above

O=C(O)COc1ccc(Cl)cc1Cl
active: [1] 10.1 µM | [6] 38.5 µM
not listed: [2]
inactive: all other assays above

Clc1ccccc1-c1nnc(-c2ccccc2Cl)nn1
active: [1] 30.7 µM | [5] 50 µM
not listed: [2]
inactive: all other assays above

CCCN(CCOc1c(Cl)cc(Cl)cc1Cl)C(=O)n1ccnc1
active: [1] 6.24 µM | [4] 79.1 µM | [5] 29.5 µM | [6] 30.8 µM | [8] 29.9 µM | [9] 12.1 µM
inactive: [3] | [7] | [10]

CNC(=O)CSP(=S)(OC)OC
not listed: [2]
inactive: all other assays above

CC(C)OC(=O)Nc1cccc(Cl)c1
inactive: all assays above

O=C(O)CCCOc1ccc(Cl)cc1Cl
active: [1] 10.4 µM | [6] 50.8 µM
not listed: [2]
inactive: all other assays above

O=S(=O)(O)C(F)(F)C(F)(F)C(F)(F)C(F)(F)C(F)(F)C(F)(F)C(F)(F)C(F)(F)F
active: [3] 50 µM | [5] 90.2 µM and 89.8 µM and 83.1 µM | [6] 27 µM [middle of 4 runs] | [8] 58 µM | [9] 9.92 µM
inactive: [1] | [3] | [4] | [5] | [7] | [8] | [9] | [10]

CN1CSC(=S)N(C)C1
inactive: all assays above

CNC(=O)/C=C(\C)OP(=O)(OC)OC
active: [6] 37.1 µM
not listed: [2]
inactive: all other assays above

O=C(Nc1ccccc1)Nc1cnns1
active: [1] 61.5 µM | [5] 70 µM | [6] 62.4 µM
inactive: all other assays above

COP(=S)(OC)Oc1ccc(SC)c(C)c1
active: [1] 9.92 µM
inactive: all other assays above

CC[C@H](C)[C@H]1O[C@]2(C=C[C@@H]1C)C[C@@H]1C[C@@H](C/C=C(\C)[C@@H](O[C@H]3C[C@H](OC)[C@@H](O[C@H]4C[C@H](OC)[C@@H](O)[C@H](C)O4)[C@H](C)O3)[C@@H](C)/C=C/C=C3\CO[C@@H]4[C@H](O)C(C)=C[C@@H](C(=O)O1)[C@]34O)O2 (tested in a mixture with another compound)
active: [1] 49.3 µM | [3] 47.7 µM | [4] 54.5 µM | [5] 9.94 µM | [6] 16.3 µM | [7] 49.7 µM | [8] 14 µM | [9] 59.5 µM | [10] 46 µM
inactive: [2]

CC1(c2ccc(Oc3ccccc3)cc2)OC(=O)N(Nc2ccccc2)C1=O (stereo not drawn)
active: [1] 6.47 µM | [3] 12.1 µM | [5] 13.5 µM | [6] 32.1 µM | [7] 50.2 µM | [8] 23 µM | [10] 50.2 µM
inactive: [4] | [9]

Cc1[nH]c(=O)n(C(C)(C)C)c(=O)c1Cl
active: [8] 50 µM
inactive: all other assays above

O=[N+]([O-])/N=C1\NCCN1Cc1ccc(Cl)nc1
inactive: [4]
active: [1] 16.6 µM | [3] 24.3 µM | [5] 50 µM | [6] 34.4 µM | [7] 29.1 µM | [8] 18.9 µM | [9] 25.8 µM | [10] 20.1 µM

CCC(C)(NC(=O)c1cc(Cl)c(C)c(Cl)c1)C(=O)CCl (stereo not drawn)
active: [1] 59.2 µM | [4] 90.8 µM | [5] 82.9 µM | [7] 79.8 µM
inactive: all other assays above

CCC(C)Nc1c([N+](=O)[O-])cc(C(C)(C)C)cc1[N+](=O)[O-] (stereo not drawn)
active: [1] 29.9 µM
not listed: [2]
inactive: all other assays above

CC(C)(C)C(O)/C(=C\c1ccc(Cl)cc1Cl)n1cncn1 (stereo not drawn)
inactive: [7] | [9] | [10]
active: [1] 62.5 µM | [3] 85.9 µM | [4] 79.1 µM | [5] 21 µM | [6] 29.4 µM | [8] 75.3 µM
